The list is not random: actives were taken first. Their share in the collection is about 18%.
TDP1 cell noCPT = qHTS for Inhibitors of human tyrosyl-DNA phosphodiesterase 1 (TDP1): qHTS in cells in absence of CPT; DT40 Tdp1-/- hTDP1 cells, no CPT, ATP luminescence, 48 h; actives 15% (n = 420,000); AID 686978, 2013; Potency, µM (highest dose often 46.2 µM), inactives show at the top dose activity change, negative = growth inhibition, most hits filed as inhibitors; further: potency means the concentration at half of the fitted maximal effect; nearly all actives have a fitted effect of over 55% in size
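No-CPT arm: Tdp1-/-;hTDP1 DT40 cells (400/well) plus compounds, incubated ≥48 hr at 37 °C. Readout CellTiter-Glo luminescence.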
TDP1 cell CPT = DT40-hTDP1 cell growth loss with CPT | chicken DT40 Tdp1-/-;hTDP1 cells + 20 nM CPT, ATP luminescence, 48 h | Potency, µM (doses to about 46.2 µM), for the others: at the highest dose activity change, negative = growth inhibition, actives largely listed as inhibitors | actives 12% (n = 420,000); further: potency means the concentration at half of the fitted maximal effect; nearly all actives have a fitted effect of over 55% in size
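Chicken DT40 Tdp1-/- cells stably complemented with human TDP1 were seeded at 400 cells/well in medium containing 20 nM camptothecin, exposed to pin-transferred compounds, and grown at 37 °C for at least 48 hr. Viability was read as ATP luminescence.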
VP16 counter = counter-screen for ROR gamma inhibitors: Gal4-VP16 reporter; AID 2546; Drosophila S2 Gal4-VP16 UAS-luciferase, luminescence, 20 h; actives 3.5% (n = 310,000); Potency, µM (highest dose often 53.6 µM), for inactives: at the top dose activity, negative = inhibition, most hits filed as inhibitors;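 further: Gal4-VP16 expression switched on by copper sulfate through the metallothionein promoter; potency means the concentration at half of the fitted maximal effect; nearly all actives have a fitted effect of over 50% in size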
IL1B secr inh = inhibitors of inflammasome signaling (IL-1 beta secretion); THP-1 LPS/ATP IL-1B secretion, AlphaLISA, 16 h; hits give low values; actives 4.7% (n = 360,000); activity change, % at 57.5 µM; in the data active means activity change below about -50%; inconclusive means mostly about -30% to -49%
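THP-1 cells pretreated 1 hr with compounds (up to 57.5 uM final), then stimulated with LPS (250 ng/mL final) plus ATP (1.25 mM final); secreted IL-1B measured by AlphaLISA after 16 hr, decreased signal indicating inhibition.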
RORg inh = ROR gamma (mouse) transcription inhibition; P51450; Drosophila S2 Gal4-RORgamma UAS-luciferase reporter, 20 h; Potency, µM (highest dose often 53.6 µM), for inactives: top-dose activity change, negative = inhibition, actives largely listed as inhibitors; actives 5.4% (n = 310,000); further: potency means the concentration at half of the fitted maximal effect; nearly all actives have a fitted effect of over 60% in size
Target sequence (P51450 whole entry, looked up, the tested form may be a part): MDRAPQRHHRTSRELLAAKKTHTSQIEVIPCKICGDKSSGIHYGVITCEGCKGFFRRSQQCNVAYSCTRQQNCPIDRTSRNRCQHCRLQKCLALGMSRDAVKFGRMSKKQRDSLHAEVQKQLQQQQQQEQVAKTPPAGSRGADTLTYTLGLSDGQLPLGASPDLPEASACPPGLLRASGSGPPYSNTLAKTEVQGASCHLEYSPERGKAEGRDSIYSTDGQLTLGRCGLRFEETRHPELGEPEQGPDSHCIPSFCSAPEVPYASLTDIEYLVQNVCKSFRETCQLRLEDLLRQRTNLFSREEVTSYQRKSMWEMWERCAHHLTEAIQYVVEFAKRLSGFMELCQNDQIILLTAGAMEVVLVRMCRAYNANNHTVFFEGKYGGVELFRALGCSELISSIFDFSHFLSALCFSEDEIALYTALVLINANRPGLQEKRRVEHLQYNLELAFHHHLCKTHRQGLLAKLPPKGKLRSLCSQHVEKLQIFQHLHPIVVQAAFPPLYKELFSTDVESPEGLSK
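Luminescence from a UAS-regulated Photinus luciferase reporter in stably transfected Drosophila Schneider cells is measured; decreased signal marks ROR gamma inhibition. Fusion expression is induced by 700 uM copper sulfate for 20 hr.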
LDHA inh = LDHA (human) enzyme inhibition; actives 0.15% (n = 480,000); P00338; purified LDHA, NADH/diaphorase-resazurin fluorescence; hits give low values; activity change, % (values are at about 110 or 230 µM); AID 1347041; in the data active means activity change below about -30%; inconclusive means mostly about -25% to -30%;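 further: plate controls were DMSO wells for no effect and wells without enzyme for full effect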
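LDH5 2 nM; NADH 0.06 mM, pyruvate 0.2 mM; 200 mM Tris pH 7.4, EDTA, Tween-20; 5 min RT. Detection: diaphorase 0.133 mg/mL + resazurin 37 µM, fluorescence ex540/em590 at 0 and 20 min; normalized to enzyme-free and DMSO wells.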
* = called active by the depositor; ? = inconclusive; nt = not tested or not shown; ! = a repeat was not active; [ ] = another dose, or the depositor's remark. Unless noted, the call rests on the fitted dose curve; in most records, active means well fitted curve in the direction sought with a large enough effect; inconclusive means small, poorly fitted or top-dose-only effect, or another doubt; inactive means no such curve, though single readings can be large; an effect the other way counts as inactive or inconclusive. Unless noted, on the % scale 0 is the no-effect control and ±100 the full control effect.

SMILES | TDP1 cell noCPT | TDP1 cell CPT | VP16 counter | IL1B secr inh | RORg inh | LDHA inh
CCOc1ccc(N(CC(=O)Nc2ccc(C)c(C)c2)S(=O)(=O)c2c(C)noc2C)cc1 | 10µM* | 9.2µM* | ? | -24 | ? | -2
O=C(c1ccc([N+](=O)[O-])s1)N1CCN(c2cccc(Cl)c2)CC1 | 21µM* | 21µM* | -19% | -58* | -24% | -6
C/C(=N\Nc1nc(N2CCCCC2)nc(N2CCOCC2)n1)c1ccccc1O | 21µM* | ? | -4% | -86* | 3% | -10
CC(=O)N1c2ccc(S(=O)(=O)NCC3CCC(C(=O)Nc4cccc(C)c4C)CC3)cc2CC1C (stereo unspecified) | 21µM* | ? | nt | nt | nt | 1
Cc1ccn2c(=O)nc(SCC(=O)NC3CCCCC3)nc2c1 | 3% | 5% | nt | -17 | nt | -2
COc1cc2c(cc1NC(=O)COCC(=O)O)oc1ccccc12 | 2% | 13% | -10% | -2 | 2% | -10
COc1ccc(-c2csc(NC(=S)NC(=O)c3cccs3)n2)cc1OC | 12µM* | 15µM* | 14µM* | -16 | 4.5µM* | 1
Cc1oc(-c2nc(C#N)c(NCCN(C)C)o2)cc1S(=O)(=O)N(C)c1ccccc1 | nt | nt | nt | nt | nt | 0
COc1ccc(OCC(O)Cn2c(NCCc3ccccc3)nc3c2c(=O)n(C)c(=O)n3C)cc1 (stereo unspecified) | nt | nt | nt | nt | nt | 0
C=CCn1c(=NC(=O)c2sc3ccccc3c2Cl)sc2cc(S(N)(=O)=O)ccc21 | ? | ? | ? | -4 | ? | -10
CCCCN(C)CCCNC(=O)C1CCN(c2nc3ccc(CC)cc3s2)CC1 | 5.8µM* | 6.5µM* | nt | nt | nt | 4
Cc1ccccc1OCCNC(=O)/C=C/c1ccc([N+](=O)[O-])cc1 | ? | 1% | -7% | -70* | ? | -13
CC(C)C1Nc2ccc(C(=O)NCCCN3CCOCC3)cc2NC1=O (stereo unspecified) | 3% | 8% | 0% | 8 | -11% | -10
CN(CC1COCCO1)C(=O)c1cnn(-c2ncc3c(n2)-c2ccccc2CCC3)c1C1CC1 (stereo unspecified) | ? | -9% | nt | nt | nt | nt
COCCNC(=O)c1cc(-c2ccccc2)nc2ccc(C)cc12 | nt | nt | nt | nt | nt | -1
CCOC(=O)c1cc(OC(C)C(=O)NC)cc(C(=O)OCC)c1 (stereo unspecified) | nt | nt | nt | nt | nt | 2
Cc1ccc(-c2nnc3n2N=C(c2ccc(Br)cc2)CS3)cc1 | ? | 23µM* | 1% | -20 | 2% | -5
C/C(=N\NC(=O)c1ccc(C)cc1C)c1ccc(-n2ccnc2)cc1 | -11% | -23% | -5% | 4 | -17% | -5
COC(=O)c1ccc(NC(=O)CCc2c(C)nn(-c3ccc(N4CCCCC4)nn3)c2C)cc1 | ? | 23µM* | nt | nt | nt | 0
CCCCN(CCCC)CCNC(=O)c1cn(CC)c2ccc(S(=O)(=O)N(C)C3CCCCC3)cc2c1=O | 6.5µM* | 4.6µM* | -5% | -17 | -9% | -1
N#CCOc1ccccc1/C=C/c1nc2ccccc2c(=O)[nH]1 | -19% | -30% | ? | -4 | ? | -5
CCOc1ccccc1NS(=O)(=O)c1cc(C(C)(C)C)ccc1C | nt | nt | nt | nt | nt | 0
CCCn1nc(C(=O)NC(c2ccc(OCC)c(OCC)c2)C(C)C)c2ccccc2c1=O (stereo unspecified) | nt | nt | nt | nt | nt | 6
COC(=O)c1ccc(OC(=O)C2(c3ccccc3)CCC2)cc1 | nt | nt | nt | nt | nt | 1
Cc1ccc(CSc2nc3ccncc3[nH]2)cc1 | 15µM* | ? | 7.9µM* | -17 | 7.9µM* | 1
SMILES | TDP1 cell noCPT | TDP1 cell CPT | VP16 counter | IL1B secr inh | RORg inh | LDHA inh
CCCOc1ccccc1NC(=O)c1cc2cccc(OC)c2oc1=O | nt | nt | nt | nt | nt | -6
NC(=O)CC(NC(=O)c1ccc(Br)cc1)c1ccc(NC2CCCCCC2)c([N+](=O)[O-])c1 (stereo unspecified) | 16µM* | 16µM* | ? | 12 | 24% | -10
CN(Cc1nc(-c2ccccc2Cl)no1)C(=O)COc1ccc2ccccc2c1Br | nt | nt | nt | nt | nt | 9
CCCN=Cc1c(CCC)[nH]n(-c2nc3ccccc3s2)c1=O | -29% | ? | ? | -23 | 2.8µM* | -5
O=S(=O)(/N=C(/Nc1ccc(Cl)c(S(=O)(=O)Nc2ccccc2Cl)c1)c1ccc(F)cc1)c1ccccc1 | -7% | 3% | -1% | -75*! | ? | -11
O=C(c1cccc(C(=O)N(c2ccccn2)C2CCCCC2)c1)N(c1ccccn1)C1CCCCC1 | 9.2µM* | 12µM* | -1% | -21 | 16% | 3
COc1ccc2nc(/C(C#N)=C\c3ccc(I)cc3)[nH]c2c1 | nt | nt | nt | nt | nt | -1
Cc1nc(NCc2ccccc2)c2nc(-c3ccccc3)n(C3CCN(Cc4ccccc4)C3)c2n1 (stereo unspecified) | nt | nt | -12% | nt | -17% | nt
CC(Sc1ccc(C(F)(F)F)cn1)C(=O)Nc1ccc(F)cc1 (stereo unspecified) | nt | nt | nt | nt | nt | 9
COc1ccc(NC(=O)Cn2c(=O)n(C(C)C)c(=O)c3oc4ccccc4c32)cc1Cl | 16µM* | ? | nt | nt | nt | 3
CC1(OC(=O)CCc2ccccc2)C(=O)C=C2C=C(c3ccc(C#N)cc3)N(CCN3CCOCC3)C=C2C1=O (stereo unspecified) | -2% | -4% | 6% | 29 | 6% | 1
Cc1ccc(C)c(CN2C(=O)c3ccccc3S(=O)c3ccc(C(=O)N4CCC(C)CC4)cc32)c1 (stereo unspecified) | 23µM* | ? | nt | nt | nt | 0
C=CCN1CCCN(Cc2ccc(C#N)cc2)CC1 | nt | nt | nt | nt | nt | 0
CC(C)Oc1ccc(C(=O)Nc2cccc(S(=O)(=O)N3CCCC3)c2)cc1 | 21µM* | 29µM* | nt | ? | nt | 6
CCCC12CN(C(=O)c3ccccc3)CC(CCC)(CN(C(=O)c3ccccc3)C1)C2=O | nt | nt | nt | nt | nt | 5
CC1C(=O)N(Cc2cn(Cc3ccco3)nn2)CCS(=O)(=O)N1Cc1ccc(-c2ccc(Cl)c(Cl)c2)cc1 (stereo unspecified) | 8.2µM* | 15µM* | nt | -51* | nt | -3
CN(C)CCN1C(=O)c2cccc3cc([N+](=O)[O-])cc(c23)C1=O | 0.26µM* | 0.21µM* | nt | -102* | nt | 32
CCN(CC(=O)Nc1ccccc1C(=O)OC)S(=O)(=O)c1ccccc1 | ? | 23µM* | -3% | 22 | 24% | -9
COc1ccc(CNC(=O)CCC(=O)N2CC3CCCN3c3ccccc32)cc1 (stereo unspecified) | 21µM* | 12µM* | nt | nt | nt | 2
CCN1CCN(Cc2c(O)ccc3c2O/C(=C\C=C\c2ccccc2OC)C3=O)CC1 | 18µM* | ? | -6% | -23 | -23% | -1
Cc1ccc(CNC(=O)C2CCN(S(=O)(=O)c3ccc4c(c3)CCCN4C(=O)C3CCC3)CC2)cc1 | 7.3µM* | 21µM* | nt | nt | nt | 6
Cc1ccc(-c2nc3ccccc3[nH]2)cc1NC(=O)c1sc2cc(Cl)ccc2c1Cl | 16µM* | 8.2µM* | 4% | 0 | 11% | -18
COc1ccc(NC(=O)Cn2c(Nc3ccc(F)c(C)c3)nc(C)cc2=O)cc1OC | nt | nt | nt | nt | nt | -12
COc1ccc(C(=O)c2cnc3ccc(C)cc3c2S(=O)(=O)c2ccccc2)cc1 | 18µM* | 16µM* | nt | nt | nt | -8
Cc1ccc(C(C)C)c(OC/C(O)=C(\C#N)c2nc3ccccc3[nH]2)c1 | ? | 8% | ? | -5 | 2.2µM* | -11
COc1ccccc1N1CCN(CCCNC(=O)Cn2ncc3c([nH]c4ccccc43)c2=O)CC1 | 21µM* | ? | -3% | -27 | 2% | -5
